Bioassay records deposited in PubChem BioAssay by National Center for Advancing Translational Sciences (NCATS).
Cruzain Triton – blocks cruzain activity in presence of Triton detergent; Potency, µM, for inactives: max response, negative = inhibition, actives largely listed as inhibitors; hit rate 0.43% among 200,000; P25779; AID 1478; purified cruzain, Z-FR-AMC fluorescence, 0.01% Triton;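 note: plate controls were neutral wells for no effect and buffer without enzyme for full effect; nearly all actives have a fitted effect of over 40% in size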
Target sequence (P25779 123-467 limits assumed): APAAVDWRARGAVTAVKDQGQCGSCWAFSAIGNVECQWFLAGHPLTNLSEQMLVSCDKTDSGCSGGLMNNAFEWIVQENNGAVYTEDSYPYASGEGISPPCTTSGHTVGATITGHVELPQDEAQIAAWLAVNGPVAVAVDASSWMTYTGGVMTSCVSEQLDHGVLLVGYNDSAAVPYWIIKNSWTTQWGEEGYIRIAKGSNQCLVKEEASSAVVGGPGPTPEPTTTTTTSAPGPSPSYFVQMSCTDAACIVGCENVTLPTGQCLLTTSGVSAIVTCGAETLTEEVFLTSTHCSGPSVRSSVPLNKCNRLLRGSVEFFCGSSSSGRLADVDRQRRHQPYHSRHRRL
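Steps: dispense cruzain (1.5 nM final) in acetate buffer pH 5.5 with DTT and 0.01% Triton X-100; pin-transfer compounds; incubate 15 min RT; add Z-FR-AMC (2 uM final); read fluorescence every 30 s, using the 60 s intensity change.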
Cruzain noTriton – cruzain (T. cruzi) inhibition without detergent; P25779; Potency, µM, without a hit: max response, negative = inhibition, actives largely listed as inhibitors; hit rate 2.3% among 200,000; AID 1476; purified cruzain, Z-FR-AMC fluorescence, no detergent;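 note: plate controls were enzyme without inhibitor for no effect and buffer without enzyme for full effect; nearly all actives have a fitted effect of over 40% in size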
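Detergent-free condition (0.00005% Triton X-100) in acetate buffer pH 5.5 with DTT. 1.5 nM enzyme and compound were pre-mixed 15 min, then 2 uM Z-FR-AMC substrate added; reaction progress from fluorescence change between first and third reads (60 s).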
* marks the source's active call; other numbers are inactive results; ? = inconclusive. Hits are enriched below; roughly 2.4% of the tested compounds scored in any of these assays. Calls come from the whole dose curve; as a rule, active = well fitted curve in the direction sought with a large enough effect; inconclusive = small, poorly fitted or top-dose-only effect, or another doubt; inactive = no such curve, though single readings can be large; an effect the other way counts as inactive or inconclusive. Potency is the fitted concentration of half-maximal effect.

SMILES | Cruzain Triton | Cruzain noTriton
CCOc1ccc(C2C(C#N)=C(N)Oc3c2c(=O)oc2ccccc32)cc1 (stereo not given) | -5% | -16%
CCOc1ccc(NC(=O)Cn2c(=O)n(CC(=O)NCc3ccccc3Cl)c(=O)c3sccc32)cc1 | -2% | 3%
CCOC(=O)c1ccccc1NC(=O)c1cc2c(s1)-c1ccccc1SC2 | -6% | 7.9µM*
CC1(C)C(=O)C=C[C@]2(C)C1CC(=O)[C@]1(C)C2CC[C@@]2(C)C(c3ccoc3)OC(=O)C3O[C@@]321 (stereo not given in full) | 1% | 2%
CCN(CC)C(=O)CSc1nnc(CCN)o1 | 4% | -10%
O=C(N/N=C/c1cn(-c2ccccc2)nc1-c1ccc(F)cc1)c1ccc2c(c1)OCO2 | 3% | ?
O=C(NCc1ccccc1Cl)c1ccc(-n2cnc3cccnc32)cc1 | -11% | -6%
COc1cc(OC)cc(C(=O)Nc2ccc(-c3nc4cc(C(C)C)ccc4o3)cc2)c1 | -2% | 13µM*
CCN(CC)Cc1c(O)c(Cl)cc2c3c(c(=O)oc12)CCCC3 | ? | -22%
COc1ccc(C(=O)Nc2ccc(N3CCCC3)cc2)cc1 | ? | 10µM*
Cn1c(=O)n(C)c2cc(N3CCOCC3)c(NS(=O)(=O)c3ccc(Br)cc3)cc21 | -3% | ?
Cc1ccc(NC(=O)Cn2c(=O)c(CNc3ccccc3)cc3cc4c(cc32)OCCO4)cc1 | -4% | ?
COC(=O)[C@@H](NC(=O)O[C@@H]1C(=O)c2cc(OC)ccc2O[C@H]1c1ccc(OC)c(Br)c1)C(C)C | -3% | -4%
O=C(N/N=C/C=C\c1ccccc1[N+](=O)[O-])c1cccs1 | -9% | -10%
Cc1ccc(NC(=O)c2ccc(N/N=C/c3cccc(O)c3)c([N+](=O)[O-])c2)cc1 | 0% | 10µM*
Cc1onc(-c2ccccc2)c1C(=O)NC(=S)Nc1sc2c(c1C#N)CCC(C)C2 (stereo not given) | -6% | 7.9µM*
CC(C)(C)OC(=O)N1CCC(c2c(C(=O)NCc3cccs3)cnn2-c2ccc(F)cc2F)CC1 | -9% | 18%
CCOC(=O)c1ccc(NC(=O)/C(C#N)=C/c2ccc(OC)cc2)cc1 | 0% | 16%
Cc1cc(/C=C(\C#N)c2nc3ccccc3[nH]2)c(C)n1C | -4% | ?
Cc1ccc(NC(=O)CSc2nc3c(sc4ccccc43)c(=O)n2CCCC(=O)NC2CCCC2)cc1C | 3% | 7%
Cc1ccc(CNC(=O)c2oc3c(c2C)-c2nn(Cc4ccc(Cl)cc4)cc2CC3)cc1 | -3% | 1%
CCCCN1CC(c2nc3ccccc3n2CCCCOc2ccccc2C)CC1=O (stereo not given) | -3% | -12%
O=C1/C(=C/c2ccccc2)[C@@H](NC2CCCCC2)c2ccccc21 | 3% | -10%
O=C(c1ccc(S(=O)(=O)N2CCCCC2)cc1)c1nnc(-c2ccc(Cl)cc2)o1 | 2% | -13%
O=C(NCc1ccco1)c1ccc2c(c1)N(Cc1ccccc1)C(=O)c1ccccc1S2 | 1% | ?
SMILES | Cruzain Triton | Cruzain noTriton
COc1cccc(NC(=O)Cn2c(=O)n(CCC(=O)NCCc3ccc(Cl)cc3)c(=O)c3ccccc32)c1 | -3% | -9%
O=C(O)CCC(=O)NNC(=O)CCCOc1ccc(Cl)cc1Cl | 2% | -9%
COc1ccc(C(=O)NCC(c2cccnc2)N2CCN(c3ccccc3F)CC2)cc1OC (stereo not given) | -3% | -5%
CN(C)S(=O)(=O)c1cccc(NC(=S)NN=C(Cc2ccccc2)Cc2ccccc2)c1 | -3% | 32µM*
COc1cc(-c2c(C#N)c(N)nc(SCc3ccncc3)c2C#N)cc(OC)c1OC | -1% | 0%
CN1[C@@H](c2ccccc2)CC(=NO)C[C@H]1c1ccccc1 | 1% | -7%
COc1ccc(N(CC(O)Cn2c3ccccc3c3ccccc32)S(=O)(=O)c2ccccc2)cc1 (stereo not given) | 33% | 16µM*
CCCSCCCNC(=O)c1cc2n(n1)CCCN(Cc1ccc(C)cc1)C2=O | 0% | 26%
COc1cccc(Nc2ncc3nc(CCc4ccccc4)c(=O)n(Cc4cccs4)c3n2)c1 | 3% | 4µM*
Cc1cccc(C)c1NC(=O)COc1cccc(/C=N/NC(=O)C(=O)NCc2ccccc2)c1 | 7% | 25µM*
CC1Cc2ccccc2N1Cc1nc2scc(-c3cccs3)c2c(=O)[nH]1 (stereo not given) | -4% | 16µM*
CCOC(=O)c1sc(Nc2nc3ccc(OC)cc3s2)cc1C | -4% | ?
COc1cc(-c2noc(CSc3nc(-c4ccccc4)cc(=O)[nH]3)n2)cc(OC)c1OC | 0% | ?
CCOC(=O)c1sc2nc(SCC(=O)NCc3ccco3)n(Cc3ccccc3)c(=O)c2c1C | 2% | 7.9µM*
O=C(CSc1nnc(SCc2cccc3ccccc23)s1)N/N=C/c1c[nH]c2ccccc12 | -4% | 1%
C=CCn1c(-c2ccccc2)c[nH]c1=S | 2% | 7%
CCOc1cc(CNC(=O)c2ccc3c(c2)N(C)C(=O)C2CCCCN32)ccc1OC (stereo not given) | -3% | 5%
O=C(NCCc1ccccc1)/C(=C\c1ccc([N+](=O)[O-])cc1)NC(=O)c1ccc(Br)cc1 | -2% | 6.3µM*
N#Cc1ccccc1S(=O)(=O)N1CCCC(c2nc3c(nnn3Cc3cccc(Cl)c3)c(=O)[nH]2)C1 (stereo not given) | 3% | ?
C=C1c2ccccc2O[C@H](C(=O)OCC)[C@@H]1CCC(C)C (tested in a mixture with another compound) | -2% | 7%
O=C(CSc1nnc(COc2ccc3c(c2)CCCC3)o1)Nc1ccc(F)cc1 | 2% | 25µM*
O=C(c1ccc2c(c1)OCO2)[C@@H]1[C@@H]2C(=O)N(C3CCCCC3)C(=O)[C@@H]2C2c3ccccc3C=CN21 (stereo not given in full) | -2% | 20µM*
CCc1nn2c(=O)cc(COC(=O)C(CC)c3ccccc3)nc2s1 (stereo not given) | -2% | -4%
COc1ccc([C@@H](C)C(=O)c2ccc(O)cc2O)cc1 | -13% | -3%
CC1(c2cc([N+](=O)[O-])cc([N+](=O)[O-])c2)CC(C)(C)N(C(=O)c2ccccc2)c2ccccc21 (stereo not given) | 5% | 10µM*
SMILES | Cruzain Triton | Cruzain noTriton
CCN(CC)S(=O)(=O)c1cccc(NC(=O)C2SC(=Nc3ccc(C)cc3C)C(C(=O)NC(C)COC)=C2N)c1 (stereo not given) | 1% | -11%
CCn1c(CSc2nnc(C)n2-c2ccccc2)nc2cc(S(=O)(=O)N(C)C)ccc21 | 6% | 5%
Cc1ccc(C(=O)c2sc(Nc3ccc(F)cc3)c(C#N)c2N)cc1 | -9% | ?
O=C(NC(=S)Nn1cnc2c(cnn2-c2ccccc2)c1=O)c1ccc(Cl)cc1 | -3% | 2%
O=C(Nc1ccc(Cl)cc1)Nc1nnc(CSCc2ccccc2Cl)s1 | -1% | 6.3µM*
CN(C)S(=O)(=O)c1ccc(C(=O)Nc2nc(-c3cc4ccccc4o3)cs2)cc1 | -7% | ?
COc1ccc(C(=O)c2c(N)c(-c3nc(-c4ccc(OC)cc4)cs3)c3ccccn23)cc1 | -2% | ?
CCOc1cc(C2Sc3ccccc3NC3=C2C(=O)c2ccccc23)ccc1O (stereo not given) | -6% | -5%
N#Cc1c(SCc2ccccc2)sc(C(=O)c2ccccc2)c1N | -5% | 1%
CCNc1ncc2nc(-c3ccc(F)cc3)c(=O)n(-c3ccccc3)c2n1 | 3% | 16%
COc1ccc(-n2c(SCc3nc(-c4ccc(C)cc4)no3)nnc2-c2ccccc2)cc1 | -6% | ?
CCC1=C2CC[C@H]3C(=O)N(c4ccccc4)C(=O)[C@H]3[C@H]2[C@@]2(Cc3ccccc3)C(=NCC3CC3)OC(=O)N2C1=O | 1% | 9%
COc1c(OC(C)=O)ccc(/C=C/c2ccc3cccc(OCc4ccccc4)c3n2)c1[N+](=O)[O-] | -2% | 10µM*
COc1cc(NC(=O)CCc2c(C)n(C)c3cc(-c4ccccc4C)nn3c2=O)cc(OC)c1OC | 1% | 2%
O=C1c2ccccc2-c2onc3c(Oc4ccccc4)cc(O)c1c23 | -2% | 20µM*
COC(=O)CC[C@@H](C)[C@H]1CC[C@H]2[C@@H]3CC[C@@H]4C[C@H](O)CC[C@]4(C)[C@H]3C[C@H](O)[C@]12C | -6% | ?
